Source: the supplement of paper PMC8728848
Only a selection was taken, and the strongest signals are over-represented in it overall.

Tests used:
Experiment in all cases: glycan array binding signal (z-score within array); higher = stronger binding
Conditions in all cases: glycan notation: IUPAC condensed, linker removed
[1] = test system: Fuc(a1-3)[Gal(b1-4)]GlcNAc(b1-3)Gal(b1-3)[Fuc(a1-4)]GlcNAc
Procedure, shortened: (§1)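 Glycan array binding is given as a within-array Z-score, which can be read as non-binding when negative. The arrays, 3228 of them, came from the Consortium for Functional Glycomics database and were retained only where the protein sequence was available. Z-scores were averaged across arrays of the same protein sequence at different concentrations or buffers and across linkers.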

Fuc(a1-4)GlcNAc = test system: Fuc(a1-4)GlcNAc
Procedure, shortened: as §1

Fuc(b1-3)GlcNAc = test system: Fuc(b1-3)GlcNAc
Procedure, shortened: as §1

[2] = test system: Fuc(a1-3)[Gal(b1-4)]GlcNAc(b1-6)[Gal(b1-3)GlcNAc(b1-3)]Gal(b1-4)Glc
Procedure, shortened: as §1

Gal(a1-3)Gal(b1-3)GlcNAc = test system: Gal(a1-3)Gal(b1-3)GlcNAc
Procedure, shortened: as §1

[3] = test system: Fuc(a1-3)[Gal(b1-4)]GlcNAc(b1-3)Gal(b1-4)[Fuc(a1-3)]GlcNAc(b1-3)Gal(b1-4)[Fuc(a1-3)]GlcNAc
Procedure, shortened: as §1

[4] = test system: Fuc(a1-3)[Gal(b1-4)]GlcNAc(b1-3)GalNAc
Procedure, shortened: as §1

[5] = test system: Fuc(a1-3)[GalNAc(b1-4)]GlcNAc
Procedure, shortened: as §1

[6] = test system: Gal(a1-3)Gal(b1-3)GlcNAc(b1-2)Man
Procedure, shortened: as §1

[7] = test system: Gal(a1-3)Gal(b1-3)[Fuc(a1-4)]GlcNAc(b1-2)Man(a1-3)[Gal(a1-3)Gal(b1-3)[Fuc(a1-4)]GlcNAc(b1-2)Man(a1-6)]Man(b1-4)GlcNAc(b1-4)GlcNAc
Procedure, shortened: as §1

Gal(a1-2)Gal = test system: Gal(a1-2)Gal
Procedure, shortened: as §1

[8] = test system: Fuc(a1-3)[Gal3S(b1-4)]GlcNAc6S
Procedure, shortened: as §1

[9] = test system: Fuc(a1-3)[Gal(b1-4)]GlcNAc(b1-2)Man
Procedure, shortened: as §1

[10] = test system: Fuc(a1-3)[Gal3S(b1-4)]GlcNAc
Procedure, shortened: as §1

[11] = test system: Gal(a1-3)Gal(b1-3)GlcNAc(b1-2)Man(a1-3)[Gal(a1-3)Gal(b1-3)GlcNAc(b1-2)Man(a1-6)]Man(b1-4)GlcNAc(b1-4)GlcNAc
Procedure, shortened: as §1

[12] = test system: Fuc(a1-3)[Gal(b1-4)]GlcNAc(b1-2)Man(a1-3)[Fuc(a1-3)[Gal(b1-4)]GlcNAc(b1-2)Man(a1-6)]Man(b1-4)GlcNAc(b1-4)GlcNAc
Procedure, shortened: as §1

[13] = test system: Gal(a1-3)Gal(b1-3)GlcNAc(b1-6)GalNAc
Procedure, shortened: as §1

[14] = test system: Gal(a1-3)Gal(b1-4)GlcNAc(b1-2)Man(a1-3)[Gal(a1-3)Gal(b1-4)GlcNAc(b1-2)Man(a1-6)]Man(b1-4)GlcNAc(b1-4)GlcNAc
Procedure, shortened: as §1

[15] = test system: Gal(a1-3)Gal(b1-4)GlcNAc(b1-2)Man
Procedure, shortened: as §1

[16] = test system: Fuc(a1-3)[Neu5Ac(a2-3)]Gal(b1-4)GlcNAc(b1-3)GalNAc
Procedure, shortened: as §1

BambL (Burhholderia ambifaria), Q0B4G1
glycan array binding signal (z-score) [1]: 1.03
glycan array binding signal (z-score) (Fuc(a1-4)GlcNAc): 6.86
glycan array binding signal (z-score) (Fuc(b1-3)GlcNAc): 4.1

SiiE (Salmonella typhimurium), A0A0H3NVH0
glycan array binding signal (z-score) [2]: 1.13
glycan array binding signal (z-score) (Gal(a1-3)Gal(b1-3)GlcNAc): 0.637

Actinohivin (Actinomycete K97)
glycan array binding signal (z-score) [3]: -0.173
glycan array binding signal (z-score) [4]: -0.169
glycan array binding signal (z-score) [5]: -0.17
glycan array binding signal (z-score) (Fuc(b1-3)GlcNAc): -0.17
glycan array binding signal (z-score) [6]: 0.041
glycan array binding signal (z-score) [7]: 0.526

Epa22
glycan array binding signal (z-score) (Gal(a1-2)Gal): -0.244
glycan array binding signal (z-score) [6]: -0.377

AgI/IIC123-GFP (Streptococcus mutans)
glycan array binding signal (z-score) [8]: -0.143
glycan array binding signal (z-score) (Fuc(a1-4)GlcNAc): 6.16

AgI/II Vhelical-GFP (Streptococcus mutans)
glycan array binding signal (z-score) [8]: -0.111
glycan array binding signal (z-score) (Fuc(a1-4)GlcNAc): 19.1
glycan array binding signal (z-score) (Fuc(b1-3)GlcNAc): -0.193
glycan array binding signal (z-score) [6]: -0.049

Wza (Escherichia coli), P0A930
glycan array binding signal (z-score) [9]: 0.907
glycan array binding signal (z-score) [10]: -1.1
glycan array binding signal (z-score) [5]: -1.12
glycan array binding signal (z-score) (Fuc(b1-3)GlcNAc): 1.51
glycan array binding signal (z-score) [11]: 0.652

LcI (Legionella pneumophila)
glycan array binding signal (z-score) [12]: 0.959
glycan array binding signal (z-score) (Fuc(b1-3)GlcNAc): 0.056
glycan array binding signal (z-score) [13]: 4
glycan array binding signal (z-score) (Gal(a1-3)Gal(b1-3)GlcNAc): 4.41
glycan array binding signal (z-score) [14]: 0.12
glycan array binding signal (z-score) [15]: -0.012

SpGH101 (Streptococcus pneumoniae), Q8DR60
glycan array binding signal (z-score) [12]: -0.202
glycan array binding signal (z-score) [1]: -0.148
glycan array binding signal (z-score) [10]: -0.161
glycan array binding signal (z-score) [16]: 0.764
glycan array binding signal (z-score) [7]: 0.17
